From the supplement of paper PMC11732987, “Enantioselective OTUD7B fragment discovery through chemoproteomics screening and high-throughput optimisation” (Communications Chemistry, 2025)

What was measured:
Assay in all cases: log2 ratio of Biotin-Ahx-Ub-VS probe labelling (fragment/DMSO); higher = less target engagement (more negative = stronger competition), active = hit call of the paper (q ≤ 0.05, log2 ratio ≤ -1)
Details in all cases: compound concentration: 200 uM; treatment time: 3 h
[1] = compound: CC(C)CN(C1CC1)C(=O)CCl
Method in brief: (§1)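 Labelled DUBs from HEK293T lysate were NeutrAvidin-enriched, digested with LysC and trypsin, and run by diaPASEF LC-MS/MS. Before that, each 495 µg sample in Tris/CHAPS/IGEPAL buffer with protease inhibitors was treated in triplicate with fragment at 200 µM or vehicle for 3 h, then with Biotin-Ahx-Ub-VS at 0.5 µM final for 1 h. Values are average log2 ratios of fragment over vehicle by unpaired t-test, based on global-median-normalised Spectronaut label-free quantities from proteins with ≥2 unique peptides.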

[2] = compound: CC(NC(=O)CCl)c1cccs1
Method in brief: as §1

[3] = compound: CC1CCCCC1NC(=O)CCl
Method in brief: as §1

[4] = compound: CC1CCCCN1C(=O)CCl
Method in brief: as §1

[5] = compound: CC1CN(CC(C)O1)C(=O)CCl
Method in brief: as §1

[6] = compound: CN(C1CCCCC1)C(=O)CCl
Method in brief: as §1

[7] = compound: Cc1cc(NC(=O)CCl)no1
Method in brief: as §1

[8] = compound: Cc1cccc(NC(=O)CCl)c1
Method in brief: as §1

[9] = compound: Cc1nc(NC(=O)CCl)sc1C
Method in brief: as §1

[10] = compound: Cc1nnc(NC(=O)CCl)s1
Method in brief: as §1

[11] = compound: Cl.Cc1ncsc1CNC(=O)CCl
Method in brief: as §1

[12] = compound: ClCC(=O)N1CCCCCCC1
Method in brief: as §1

[13] = compound: ClCC(=O)NC1(CCCC1)C#N
Method in brief: as §1

[14] = compound: ClCC(=O)NCC1CCC1
Method in brief: as §1

[15] = compound: ClCC(=O)NCC1CCCO1
Method in brief: as §1

[16] = compound: ClCC(=O)NCc1ccco1
Method in brief: as §1

[17] = compound: ClCC(=O)Nc1cccc(Cl)c1
Method in brief: as §1

[18] = compound: ClCC(=O)NC(C1CC1)C1CC1
Method in brief: as §1

Measured: log2 ratio of Biotin-Ahx-Ub-VS probe labelling

UniProt Q9UGI0
Sequence of UniProt Q9UGI0 (Q9UGI0 whole entry): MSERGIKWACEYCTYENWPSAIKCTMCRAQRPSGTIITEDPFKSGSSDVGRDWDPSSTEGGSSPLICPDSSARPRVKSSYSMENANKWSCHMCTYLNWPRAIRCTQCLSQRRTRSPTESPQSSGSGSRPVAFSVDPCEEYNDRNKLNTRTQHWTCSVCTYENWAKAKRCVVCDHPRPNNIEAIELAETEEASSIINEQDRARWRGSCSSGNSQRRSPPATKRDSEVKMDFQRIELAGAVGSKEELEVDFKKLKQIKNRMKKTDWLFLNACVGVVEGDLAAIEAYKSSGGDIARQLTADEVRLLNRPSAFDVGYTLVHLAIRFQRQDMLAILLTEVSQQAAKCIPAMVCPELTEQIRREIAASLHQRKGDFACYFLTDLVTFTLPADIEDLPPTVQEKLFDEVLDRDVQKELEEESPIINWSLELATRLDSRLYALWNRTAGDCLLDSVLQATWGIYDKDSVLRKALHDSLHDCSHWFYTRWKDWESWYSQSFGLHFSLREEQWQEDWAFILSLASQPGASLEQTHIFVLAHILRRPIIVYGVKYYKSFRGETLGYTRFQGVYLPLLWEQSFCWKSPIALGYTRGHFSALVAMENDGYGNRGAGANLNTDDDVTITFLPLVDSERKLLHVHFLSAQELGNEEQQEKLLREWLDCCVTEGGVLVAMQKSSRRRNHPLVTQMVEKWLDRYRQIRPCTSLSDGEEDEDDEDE
inactive: [1] 0.11 | [2] -0.241 | [3] -0.605 | [5] -0.702 | [6] -0.423 | [7] -0.555 | [8] -0.519 | [9] -0.47 | [10] -0.661 | [11] -0.315 | [12] 0.214 | [13] -0.804 | [14] -0.704 | [15] 0.145 | [16] -0.705
active: [4] -1.13 | [17] -1.16

USP16 (UniProt Q9Y5T5)
Sequence of UniProt Q9Y5T5 (Q9Y5T5 whole entry, looked up): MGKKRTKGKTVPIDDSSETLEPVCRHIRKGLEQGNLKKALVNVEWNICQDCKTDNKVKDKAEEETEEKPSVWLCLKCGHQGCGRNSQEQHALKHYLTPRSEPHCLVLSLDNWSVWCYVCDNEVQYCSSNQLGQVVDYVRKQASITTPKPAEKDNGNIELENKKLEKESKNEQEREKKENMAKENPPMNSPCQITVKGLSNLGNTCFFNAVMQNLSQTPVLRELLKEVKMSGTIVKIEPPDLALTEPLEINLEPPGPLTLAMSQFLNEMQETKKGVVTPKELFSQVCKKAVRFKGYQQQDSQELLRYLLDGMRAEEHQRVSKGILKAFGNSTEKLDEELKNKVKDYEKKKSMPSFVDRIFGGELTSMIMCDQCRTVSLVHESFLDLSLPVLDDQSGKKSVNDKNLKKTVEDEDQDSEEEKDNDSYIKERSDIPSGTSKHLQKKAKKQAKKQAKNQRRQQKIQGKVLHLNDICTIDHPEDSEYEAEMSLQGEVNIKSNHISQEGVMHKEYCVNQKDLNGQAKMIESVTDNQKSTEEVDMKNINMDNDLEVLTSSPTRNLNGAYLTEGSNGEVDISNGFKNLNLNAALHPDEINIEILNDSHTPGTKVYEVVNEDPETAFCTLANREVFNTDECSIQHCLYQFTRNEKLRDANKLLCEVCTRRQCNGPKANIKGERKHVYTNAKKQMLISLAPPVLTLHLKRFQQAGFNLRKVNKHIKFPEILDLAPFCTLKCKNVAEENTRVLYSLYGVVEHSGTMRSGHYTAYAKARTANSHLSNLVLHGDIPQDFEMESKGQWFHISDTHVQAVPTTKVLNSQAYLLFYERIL
inactive: [1] -0.505 | [2] -0.513 | [3] 0.199 | [4] -0.203 | [5] -0.306 | [6] -0.171 | [7] -0.735 | [8] -0.611 | [9] -0.0917 | [10] -0.476 | [11] 0.128 | [12] -0.675 | [18] -0.253 | [13] -0.0851 | [14] -0.131 | [15] -0.506 | [16] -0.128 | [17] -0.24

COPS5 (UniProt Q92905)
inactive: [1] -0.228 | [2] 0.105 | [3] -0.102 | [4] -0.0488 | [5] -0.0269 | [6] 0.0396 | [7] -0.141 | [8] -0.303 | [9] -0.00505 | [10] -0.0303 | [11] 0.0391 | [12] 0.0347 | [13] 0.203 | [14] 0.0382 | [15] 0.0301 | [16] 0.0105 | [17] 0.27

USP9X (UniProt Q93008)
Sequence of UniProt Q93008 (Q93008 whole entry): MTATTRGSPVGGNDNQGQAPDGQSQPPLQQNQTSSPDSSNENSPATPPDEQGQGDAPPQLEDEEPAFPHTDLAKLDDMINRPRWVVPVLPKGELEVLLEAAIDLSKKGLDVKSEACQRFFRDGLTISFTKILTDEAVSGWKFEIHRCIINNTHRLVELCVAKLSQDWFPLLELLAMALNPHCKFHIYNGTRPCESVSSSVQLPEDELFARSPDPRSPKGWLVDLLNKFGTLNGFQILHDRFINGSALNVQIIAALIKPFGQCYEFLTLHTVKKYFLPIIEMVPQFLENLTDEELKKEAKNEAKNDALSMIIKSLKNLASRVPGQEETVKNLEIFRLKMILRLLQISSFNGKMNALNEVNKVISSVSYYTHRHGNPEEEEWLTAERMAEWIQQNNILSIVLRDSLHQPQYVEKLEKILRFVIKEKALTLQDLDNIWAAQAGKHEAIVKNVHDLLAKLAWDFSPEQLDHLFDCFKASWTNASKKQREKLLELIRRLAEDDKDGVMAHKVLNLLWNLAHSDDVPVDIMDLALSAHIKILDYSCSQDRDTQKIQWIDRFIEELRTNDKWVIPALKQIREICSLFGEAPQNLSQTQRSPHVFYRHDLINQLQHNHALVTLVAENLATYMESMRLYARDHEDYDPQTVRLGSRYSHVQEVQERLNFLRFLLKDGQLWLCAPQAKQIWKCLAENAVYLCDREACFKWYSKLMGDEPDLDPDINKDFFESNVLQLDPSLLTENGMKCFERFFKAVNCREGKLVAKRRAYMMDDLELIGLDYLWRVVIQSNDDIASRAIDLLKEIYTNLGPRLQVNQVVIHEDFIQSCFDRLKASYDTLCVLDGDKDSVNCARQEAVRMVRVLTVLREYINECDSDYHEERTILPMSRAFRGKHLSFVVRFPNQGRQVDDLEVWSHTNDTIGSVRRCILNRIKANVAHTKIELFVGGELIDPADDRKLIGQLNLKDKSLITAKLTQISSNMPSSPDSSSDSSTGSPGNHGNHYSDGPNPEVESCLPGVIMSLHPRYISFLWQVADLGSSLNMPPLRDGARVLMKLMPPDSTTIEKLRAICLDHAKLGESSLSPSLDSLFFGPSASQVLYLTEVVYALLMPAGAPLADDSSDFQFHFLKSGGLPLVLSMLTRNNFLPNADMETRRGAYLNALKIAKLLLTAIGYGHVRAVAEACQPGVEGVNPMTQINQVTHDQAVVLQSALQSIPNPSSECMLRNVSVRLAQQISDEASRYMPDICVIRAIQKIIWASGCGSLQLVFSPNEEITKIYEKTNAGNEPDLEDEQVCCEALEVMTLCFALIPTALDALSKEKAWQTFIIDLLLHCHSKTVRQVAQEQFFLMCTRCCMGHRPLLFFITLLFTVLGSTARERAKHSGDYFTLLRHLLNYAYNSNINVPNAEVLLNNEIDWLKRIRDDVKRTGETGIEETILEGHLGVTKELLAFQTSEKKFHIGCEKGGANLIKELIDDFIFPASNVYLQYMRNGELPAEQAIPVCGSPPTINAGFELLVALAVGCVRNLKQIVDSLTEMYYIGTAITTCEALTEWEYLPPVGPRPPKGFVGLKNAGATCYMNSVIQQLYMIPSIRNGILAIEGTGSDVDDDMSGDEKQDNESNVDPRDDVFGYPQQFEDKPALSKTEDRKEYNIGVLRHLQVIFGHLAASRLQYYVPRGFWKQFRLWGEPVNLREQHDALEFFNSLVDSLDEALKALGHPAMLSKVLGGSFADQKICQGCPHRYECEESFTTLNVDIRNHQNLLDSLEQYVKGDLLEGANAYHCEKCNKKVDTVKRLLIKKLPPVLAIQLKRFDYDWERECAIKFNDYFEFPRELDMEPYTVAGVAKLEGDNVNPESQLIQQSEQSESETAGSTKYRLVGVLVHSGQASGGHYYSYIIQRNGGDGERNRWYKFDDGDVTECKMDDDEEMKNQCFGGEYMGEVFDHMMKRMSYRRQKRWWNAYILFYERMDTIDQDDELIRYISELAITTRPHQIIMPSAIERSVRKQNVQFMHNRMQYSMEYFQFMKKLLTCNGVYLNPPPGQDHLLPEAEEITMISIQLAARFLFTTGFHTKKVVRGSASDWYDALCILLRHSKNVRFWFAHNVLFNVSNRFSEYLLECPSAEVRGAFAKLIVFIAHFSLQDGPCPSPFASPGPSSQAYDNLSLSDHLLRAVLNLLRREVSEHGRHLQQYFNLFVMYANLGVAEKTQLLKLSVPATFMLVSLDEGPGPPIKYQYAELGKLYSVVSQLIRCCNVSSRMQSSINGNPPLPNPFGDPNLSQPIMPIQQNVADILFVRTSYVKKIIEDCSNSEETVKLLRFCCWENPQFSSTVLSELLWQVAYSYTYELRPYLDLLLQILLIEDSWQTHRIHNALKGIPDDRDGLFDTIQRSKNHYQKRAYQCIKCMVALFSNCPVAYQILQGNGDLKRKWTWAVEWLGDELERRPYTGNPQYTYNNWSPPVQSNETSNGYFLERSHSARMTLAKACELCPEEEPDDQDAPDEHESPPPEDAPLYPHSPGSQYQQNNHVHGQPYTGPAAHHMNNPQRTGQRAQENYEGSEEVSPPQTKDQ
inactive: [1] -0.0684 | [2] -0.269 | [3] -0.142 | [4] -0.264 | [5] -0.347 | [6] -0.336 | [7] -0.0452 | [8] -0.0218 | [9] -0.239 | [10] -0.36 | [11] -0.111 | [12] 0.0487 | [13] -0.264 | [14] -0.191 | [15] -0.0136 | [16] -0.446 | [17] -0.734

USP7 (UniProt Q93009)
inactive: [1] -0.278 | [2] -0.0253 | [3] -0.0899 | [4] -0.604 | [5] -0.322 | [6] -0.42 | [7] -0.32 | [8] -0.48 | [9] -0.237 | [10] -0.376 | [11] 0.00818 | [12] -0.609 | [13] -0.186 | [14] -0.0702 | [15] -0.207 | [16] -0.0794 | [17] -0.98

USP24 (UniProt Q9UPU5)
active: [17] -1.4
inactive: [1] -0.191 | [2] -0.0286 | [3] -0.426 | [4] -0.579 | [5] -0.301 | [6] -0.575 | [7] -0.201 | [8] -0.537 | [9] -0.319 | [10] -0.639 | [11] -0.322 | [12] -0.475 | [18] -0.346 | [13] -0.116 | [14] 0.00205 | [15] 0.122 | [16] -0.238

OTUB1 (UniProt Q96FW1)
Sequence of UniProt Q96FW1 (Q96FW1 whole entry): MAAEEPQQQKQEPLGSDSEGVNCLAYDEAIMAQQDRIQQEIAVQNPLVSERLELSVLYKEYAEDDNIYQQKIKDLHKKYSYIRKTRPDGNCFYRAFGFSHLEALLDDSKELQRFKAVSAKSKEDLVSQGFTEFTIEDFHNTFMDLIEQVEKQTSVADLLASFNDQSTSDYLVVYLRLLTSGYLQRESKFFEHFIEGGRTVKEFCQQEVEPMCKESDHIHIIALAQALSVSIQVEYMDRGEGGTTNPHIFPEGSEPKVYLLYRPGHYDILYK
inactive: [1] -0.0296 | [2] 0.137 | [3] -0.0525 | [4] -0.264 | [5] -0.26 | [6] 0.0388 | [7] 0.388 | [8] 0.123 | [9] 0.281 | [10] 0.165 | [11] -0.174 | [12] 0.116 | [18] 0.0718 | [13] -0.247 | [14] -0.422 | [15] 0.252 | [16] -0.0321 | [17] -0.286

UCHL3 (UniProt P15374)
Sequence of UniProt P15374 (P15374 whole entry): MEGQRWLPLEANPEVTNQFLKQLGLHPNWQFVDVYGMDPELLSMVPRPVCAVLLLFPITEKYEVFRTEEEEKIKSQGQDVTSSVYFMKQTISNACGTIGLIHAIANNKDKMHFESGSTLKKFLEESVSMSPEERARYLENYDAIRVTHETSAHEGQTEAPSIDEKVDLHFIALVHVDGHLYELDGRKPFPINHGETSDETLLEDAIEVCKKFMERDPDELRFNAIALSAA
inactive: [1] 0.39 | [2] 0.116 | [3] 0.0229 | [4] 0.0176 | [5] 0.122 | [6] -0.0569 | [7] -0.129 | [8] -0.345 | [9] 0.56 | [10] 0.214 | [11] 0.504 | [12] 0.341 | [13] -0.0242 | [14] 0.0333 | [15] 0.275 | [16] 0.103 | [17] -0.827

USP5 (UniProt P45974)
inactive: [1] 0.195 | [2] 0.3 | [3] -0.0515 | [4] -0.178 | [5] 0.00747 | [6] 0.487 | [7] -0.18 | [8] -0.356 | [9] 0.0301 | [10] -0.648 | [11] -0.209 | [12] 0.18 | [13] -0.00567 | [14] -0.0477 | [15] 0.0345 | [16] 0.0924 | [17] -0.784

USP48 (UniProt Q86UV5)
inactive: [1] -0.00536 | [2] -0.0207 | [3] -0.24 | [4] -0.338 | [5] -0.249 | [6] -0.456 | [7] -0.25 | [8] -0.217 | [9] -0.179 | [10] -0.251 | [11] 0.0264 | [12] -0.519 | [18] 0.01 | [13] -0.56 | [14] -0.21 | [15] -0.0126 | [16] -0.405 | [17] -0.545

USP10 (UniProt Q14694)
inactive: [1] -0.156 | [2] -0.0602 | [3] -0.0935 | [4] -0.0758 | [5] -0.166 | [6] -0.0336 | [7] -0.0298 | [8] -0.165 | [9] -0.0878 | [10] -0.256 | [11] -0.128 | [12] -0.22 | [13] 0.0316 | [14] -0.0499 | [15] -0.115 | [16] -0.0176 | [17] -0.249

UCHL1 (UniProt P09936)
Sequence of UniProt P09936 (P09936 whole entry, looked up): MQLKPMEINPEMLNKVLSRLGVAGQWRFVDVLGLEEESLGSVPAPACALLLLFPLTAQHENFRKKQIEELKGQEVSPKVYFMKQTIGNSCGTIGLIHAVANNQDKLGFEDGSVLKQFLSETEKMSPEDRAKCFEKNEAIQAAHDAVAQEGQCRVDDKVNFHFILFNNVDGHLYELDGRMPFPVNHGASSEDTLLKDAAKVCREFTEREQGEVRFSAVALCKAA
inactive: [11] -0.693
active: [1] -1.13 | [2] -1.4 | [3] -1.18 | [4] -1.34 | [5] -1.75 | [6] -1.52 | [7] -1.21 | [8] -1.8 | [9] -1.21 | [10] -1.48 | [12] -1.43 | [13] -2.07 | [14] -1.66 | [15] -1.22 | [16] -1.39 | [17] -2.02

USP47 (UniProt Q96K76)
inactive: [1] -0.233 | [2] -0.0445 | [3] 0.00775 | [4] -0.363 | [5] 0.145 | [6] -0.299 | [7] -0.276 | [8] -0.708 | [9] -0.108 | [10] -0.366 | [11] 0.0602 | [12] -0.137 | [13] 0.0163 | [14] -0.243 | [15] -0.458 | [16] -0.679 | [17] -0.241

UniProt Q8TE49
inactive: [1] -0.309 | [2] -0.893 | [4] -0.301 | [5] -0.547 | [6] -0.46 | [7] -0.679 | [8] -0.769 | [9] -0.452 | [10] -0.537 | [11] -0.377 | [12] -0.312 | [14] -0.802 | [15] -0.46 | [16] -0.215
active: [3] -1.99 | [13] -1.15 | [17] -1.29

EIF3F (UniProt O00303)
inactive: [1] -0.0929 | [2] -0.197 | [3] -0.16 | [4] -0.0889 | [5] -0.424 | [6] -0.158 | [7] -0.0386 | [8] -0.0785 | [9] 0.0404 | [10] -0.0892 | [11] -0.495 | [12] -0.124 | [18] -0.0875 | [13] -0.132 | [14] -0.235 | [15] 0.0109 | [16] 0.0785 | [17] -0.0247

USP28 (UniProt Q96RU2)
inactive: [1] -0.207 | [2] -0.568 | [3] -0.669 | [4] -0.421 | [5] -0.575 | [6] -0.419 | [7] -0.987 | [8] -0.664 | [9] -0.857 | [10] -0.957 | [11] -0.256 | [12] -0.28 | [18] -0.446 | [13] -0.611 | [14] -0.427 | [15] -0.11 | [16] -0.47
active: [17] -1.44

UCHL5 (UniProt Q9Y5K5)
active: [17] -1.02
inactive: [1] -0.0257 | [2] -0.148 | [3] -0.168 | [4] -0.283 | [5] -0.314 | [6] -0.249 | [7] 0.0718 | [8] -0.0463 | [9] -0.292 | [10] -0.0414 | [11] -0.0581 | [12] -0.0659 | [18] -0.00772 | [13] -0.42 | [14] -0.292 | [15] -0.0635 | [16] -0.29

OTUD5 (UniProt Q96G74)
inactive: [1] -0.09 | [2] 0.0244 | [3] -0.556 | [4] -0.67 | [5] -0.615 | [6] -0.0917 | [7] -0.331 | [8] -0.13 | [9] -0.315 | [10] -0.685 | [11] -0.104 | [12] -0.27 | [13] -0.519 | [14] -0.238 | [15] -0.0992 | [16] -0.442 | [17] -0.995
